Bioassay records as filed in PubChem BioAssay.
The sample as a whole holds a higher share of hits than the screen did.
NS1 inh: influenza NS1 inhibition | Potency, µM (highest dose often 46.1 µM), for the others: at the highest dose activity, positive = more growth | 0.4% of 270,000 active; calls by dose curve; note: potency is the fitted concentration of half-maximal effect; actives are rising curves; nearly all actives have a fitted effect of over 50% in size
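A cell-based growth assay was used: compounds that relieve NS1-induced slow growth of budding yeast raise OD600. Assay medium was yeast nitrogen base with ammonium sulphate and -URA supplement, pH 6.0, with 2% galactose.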
SARS PLP yeast: inhibitors of SARS-CoV papain-like protease in yeast | 0.19% of 330,000 active | S. cerevisiae expressing SARS-CoV PLpro, growth rescue | AID 485353 | Potency, µM (titrated, usually from 32.9 µM), inactives show at the highest dose activity, positive = growth rescue, hits mostly activators; calls by dose curve; note: potency is the fitted concentration of half-maximal effect; 0% is about no effect; nearly all actives have a fitted effect of over 55% in size
Tb PYK inh: T. brucei pyruvate kinase inhibition; Q57TT1; TbPYK enzyme, Kinase-Glo Plus ATP luminescence, 45 min; Potency, µM (doses to about 76.8 µM), for inactives: at the top dose activity, negative = inhibition, usual class: inhibitors; 0.12% of 410,000 active; AID 624173; note: potency is the fitted concentration of half-maximal effect; % is set by controls: 0 for no effect and ±100 for the full control effect; nearly all actives have a fitted effect of over 50% in size
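Quantitative HTS: titrated library compounds versus trypanosomal pyruvate kinase in TEA buffer (pH 7.2) containing KCl, MgCl2, BSA and Tween-20. Reactions were initiated with ADP, 130 uM final. Kinase-Glo Plus luminescence was read after 45 min at RT.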
Shiga inhibitor: inhibitors of Shiga toxin in Vero cells; 9.2% of 290,000 active; inhibition, % at 38.7 µM; Vero cells, Shiga toxin protein synthesis inhibition reporter; AID 2315; in the data active = inhibition mostly above about 28%, no sharp cut-off; inactive = mostly below about 43%; note: 0% is about no effect
CHX counter: counter-screen for Shiga toxin inhibitors: cycloheximide protein synthesis inhibition; cell reporter, cycloheximide protein synthesis inhibition counterscreen; max response, %; 12% of 300,000 active; in the data active = max response mostly above about 13%, no sharp cut-off; inactive = mostly below about 14%; note: read at 38.3 µM for the half of the compounds with a filed dose; 0% is about no effect
LmPK inh: LmPK (Leishmania mexicana) enzyme inhibition; Potency, µM (top dose mostly 57.5 µM), inactives show at the top dose activity change, negative = inhibition, actives largely listed as inhibitors; purified LmPK, Kinase-Glo ATP luminescence, 1 h; AID 1721; Q27686; 0.37% of 290,000 active; note: potency is the fitted concentration of half-maximal effect; % is set by controls: 0 for no effect and ±100 for the full control effect
Target sequence (Q27686 whole entry, looked up): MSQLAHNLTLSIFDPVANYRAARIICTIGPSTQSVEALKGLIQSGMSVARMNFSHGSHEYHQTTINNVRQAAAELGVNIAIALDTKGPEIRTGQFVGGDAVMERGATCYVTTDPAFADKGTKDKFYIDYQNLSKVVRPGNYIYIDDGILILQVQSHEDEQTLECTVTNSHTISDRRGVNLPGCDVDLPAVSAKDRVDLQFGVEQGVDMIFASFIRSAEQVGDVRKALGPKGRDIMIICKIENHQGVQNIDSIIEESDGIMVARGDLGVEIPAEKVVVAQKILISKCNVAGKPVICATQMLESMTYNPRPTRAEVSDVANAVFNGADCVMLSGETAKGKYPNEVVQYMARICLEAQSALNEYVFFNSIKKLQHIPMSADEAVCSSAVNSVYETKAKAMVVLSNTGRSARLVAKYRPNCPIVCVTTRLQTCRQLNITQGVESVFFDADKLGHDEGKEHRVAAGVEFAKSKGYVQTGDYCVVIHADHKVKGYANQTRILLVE
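Purified LmPK (0.1 nM) converted ADP (0.1 mM) to ATP with PEP (0.5 mM) in imidazole buffer pH 7.2 with KCl and MgCl2, 1 h at room temperature. ATP was read by Kinase-Glo luminescence; data normalized to uninhibited and no-enzyme controls.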
Numbers without * were called inactive; ? = inconclusive; . = not tested or not shown. Unless noted, calls come from the whole dose curve; as a rule, active = well fitted curve in the direction sought with a large enough effect; inconclusive = small, poorly fitted or top-dose-only effect, or another doubt; inactive = no such curve, though single readings can be large; an effect the other way counts as inactive or inconclusive.

SMILES | NS1 inh | SARS PLP yeast | Tb PYK inh | Shiga inhibitor | CHX counter | LmPK inh
COc1ccc(C(=O)C2CCCN(C(=O)CCc3ccccn3)C2)c(C)c1 (configuration not stated) | -3% | 0% | 1% | -15 | 8 | -6%
CSc1ccccc1OCc1cc(C(=O)N2CCN(c3ncccn3)CC2)no1 | 9% | 3% | -2% | -20 | 0 | -1%
CCC(=O)Nc1ccccc1C(=O)OCc1ccc(C(=O)c2ccccc2)cc1 | -9% | 1% | 2% | 15 | 25* | -2%
Cc1ccc(C)c(S(=O)(=O)N2CCN(CC(=O)NC(C)c3ccccc3)CC2)c1 (configuration not stated) | . | 4% | -3% | . | . | .
O=c1c2cn[nH]c2nc(SCc2ccccc2F)n1-c1ccc(Br)cc1 | 6% | -18% | -1% | -10 | -3 | 11%
CCCc1cc(=O)oc2cc(OCc3ccc(C(=O)O)o3)ccc12 | 3% | 2% | -5% | 0 | 6 | -6%
O=C(/C=C/c1cccnc1)c1ccc(NC(=O)c2cccc(Br)c2)cc1 | -14% | -7% | 0% | 22 | 1 | 0%
CCOc1ccc(OCCSc2nc3ccccc3o2)cc1 | -30% | -15% | -8% | 26 | 15* | 0%
Nc1nc(N2CCOCC2)nc(N(c2ccccc2)c2ccccc2)n1 | -5% | 3% | 3% | -4 | -4 | 3%
CCc1nnc(NC(=O)OCc2ccccc2)s1 | 6% | -10% | -5% | 60* | 20* | 0%
CCOc1ccc(CCNC(=O)COC(=O)c2cccc(S(=O)(=O)N3CCCC3)c2)cc1OCC | . | 4% | -9% | . | . | .
CCCCc1ccc(NC2=NCCCS2)cc1 | -5% | -1% | -2% | 42* | 30* | 10%
Cc1ccccc1Nc1nnc(SCC(=O)Nc2ccccc2[N+](=O)[O-])s1 | ? | -2% | -5% | 45* | 28* | 2%
CCc1ccc(S(=O)(=O)Nc2cccc(-c3ccc(N4CCOCC4)nn3)c2)cc1 | . | . | 1% | . | . | .
O=C1CC(=O)N(c2ccc(Cl)cc2)C(=O)N1 | 27% | -6% | -7% | . | -2 | -3%
CC(=O)Cc1nsc(NC(=O)c2ccc(-c3ccc(Cl)c(C(F)(F)F)c3)o2)n1 | 5% | -7% | -2% | 20 | -1 | 0%
CCN(CC)CCC(C)OC(c1ccccc1)c1ccccc1 (configuration not stated) | . | -2% | 7% | 53* | 22* | -6%
COc1ccc(/C(N)=N/OC(=O)c2ccc3c(c2)OCO3)cc1OC | -6% | -10% | -10% | -5 | 12 | -13%
CC(C)OCCCN1CN(S(=O)(=O)c2cccs2)c2nc3ccccc3nc21 | -5% | -2% | -6% | 44 | 14* | 3%
N/C(=N\OC(=O)c1ccc2ccccc2c1)c1ccncc1 | -36% | -2% | -5% | 117* | 37* | -22%
Cc1nc(C(F)(F)F)ccc1C(=O)Nc1ccc2ccccc2n1 | -2% | -1% | -1% | 49* | 21* | 4%
COc1ccc(-n2nc(C(=O)N3CCCC(C)C3)c3c4ccccc4n(C)c3c2=O)cc1 (configuration not stated) | . | . | -1% | . | . | .
COc1ccc(NC(=O)CN2c3cccc4cccc(c34)S2(=O)=O)c(OC)c1 | -1% | -1% | -2% | 23 | 14* | 2%
O=C(O)c1ccc(Nc2nc(-c3cccnc3)cs2)cc1 | 1% | 2% | -12% | 15 | 2 | 1%
CCOC(=O)c1cnc2ccc(OC(F)(F)F)cc2c1Nc1ccccc1C(=O)O | . | . | -5% | . | . | .
SMILES | NS1 inh | SARS PLP yeast | Tb PYK inh | Shiga inhibitor | CHX counter | LmPK inh
CCCCC(=O)Nc1ccc(NC(=O)c2cnccn2)cn1 | 2% | -1% | -6% | 27 | 25* | -3%
Cc1ccc(NC(=S)N2CCSC2c2cccs2)cc1 (configuration not stated) | . | 5% | 3% | 132* | 29* | 0%
CCOC(=O)CSc1nc(=O)n2cccc(C)c2n1 | . | 0% | 3% | -6 | -4 | 0%
C1=C(c2ccccc2)Nc2nnnn2C1c1cccs1 (configuration not stated) | 4% | 0% | -2% | 69* | 16* | 3%
CCCC(C)NC(=O)c1ccc(F)cc1 (configuration not stated) | -5% | 2% | -2% | 50* | 27* | -1%
C#CCN(CC=C)C(=O)c1ccc(OC2CCN(S(=O)(=O)N(C)C)CC2)cc1 | 4% | -1% | 2% | 62* | 37* | 7%
CCN1CCN(c2ncnc3c2cnn3-c2ccc(F)cc2)CC1 | . | . | -12% | . | . | .
O=C(Cc1ccc(NC(=O)N2CCCCc3ccccc32)cc1)NCc1cccc(Br)c1 | . | . | 0% | . | . | .
COc1cc(N)ccc1-c1cc2ccccc2oc1=O | 25% | 3% | 2% | 27 | 10 | -1%
c1ccc2nc(CC[C@@H]3CCCCN3)ccc2c1 | 1% | . | . | . | . | .
COc1ccc(NC(=O)Nc2cccc([N+](=O)[O-])c2)cc1Cl | -3% | -20% | -14% | 27 | 30* | -1%
COc1ccc(C(=O)/C=C/Nc2cc(C)ccn2)cc1 | -71% | -2% | -27% | 38 | 29* | 13µM*
COc1cc(-c2nc3ccccn3c2/N=C/c2ccccc2)ccc1O | 17% | -5% | 0% | 19 | 3 | 0%
Cc1ccc(CSc2nnc(-c3ccco3)o2)cc1 | -111% | -15% | -8% | 107* | 33* | 1%
O=C(NCCCCc1ccccc1)c1cccc([N+](=O)[O-])c1 | -36% | -2% | 1% | -8 | -3 | -8%
S=C(Nc1ccc2[nH]ccc2c1)NC1CCCCC1 | -1% | -2% | 2% | 65* | 37* | -1%
O=C(Cn1cc(C(F)(F)F)cc(Cl)c1=O)NCc1ccc(Cl)cc1Cl | 16% | 13% | 5% | -6 | -3 | -14%
COc1cccc(C(=O)Nc2ccc3c(C)cc(=O)oc3c2)c1 | -1% | 5% | 2% | 115* | 62* | 3%
O=C(NC(=S)Nc1cnc2ccccc2c1)c1ccccc1 | -5% | -3% | -24% | 63* | 47* | -12%
CCC(C)NC(=O)c1cc(-c2ccc3c(c2)OCO3)on1 (configuration not stated) | 1% | 0% | -5% | 57* | 38* | -6%
